# Rows were chosen to be rich in hits. Some 19% of all compounds tested hit in one or more screens of this group.
# Pf growth 48h – inhibits P. falciparum growth in the first generation, 48 h; AID 504832; P. falciparum luciferase growth in erythrocytes, 48 h; Potency, µM (highest dose often 28.7 µM), for inactives: top-dose activity change, negative = inhibition, most hits filed as inhibitors; 310,000 compounds, 5.9% hits; further: potency means the concentration at half of the fitted maximal effect; on the % scale 0 is the no-effect control and ±100 the full control effect
#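 Luciferase-expressing P. falciparum in infected erythrocytes (2% hematocrit, 0.1% parasitemia final) in RPMI 1640/0.5% Albumax were exposed to compound for 48 hours at 37 C, 5% CO2; growth read as luminescence.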
# MARV entry inh – Marburg virus entry inhibition. Marburg virus pseudotyped entry inhibition, cell reporter. Potency, µM (titrated, usually from 37.8 µM), without a hit: at the highest dose activity change, negative = inhibition, actives largely listed as inhibitors. 300,000 compounds, 1.8% hits; calls by dose curve; tested in HEK293 cells; further: potency means the concentration at half of the fitted maximal effect; on the % scale 0 is the no-effect control and ±100 the full control effect
# LASV entry inh – Lassa virus entry inhibition; Lassa virus pseudotype entry inhibition, cell reporter; Potency, µM (doses to about 37.9 µM), for the others: at the top dose activity change, negative = inhibition, hits mostly inhibitors; 300,000 compounds, 1.2% hits; AID 540256; calls by dose curve; tested in HEK293 cells; further: potency means the concentration at half of the fitted maximal effect; on the % scale 0 is the no-effect control and ±100 the full control effect; nearly all actives have a fitted effect of over 50% in size
# Cycloheximide cs – counter-screen hit for Shiga toxin inhibitors, cycloheximide; max response, %; cell reporter, cycloheximide protein synthesis inhibition counterscreen; 300,000 compounds, 12% hits; AID 2314; in the data active means max response mostly above about 13%, no sharp cut-off; inactive means mostly below about 14%; further: read at 38.3 µM for the half of the compounds with a filed dose; 0% is about no effect
# Pf growth 96h – P. falciparum growth inhibition at 96 hours; AID 504834; Potency, µM (highest dose often 28.7 µM), inactives show top-dose activity change, negative = inhibition, hits mostly inhibitors; 320,000 compounds, 6.9% hits; P. falciparum luciferase reporter growth, 96 h; further: potency means the concentration at half of the fitted maximal effect; on the % scale 0 is the no-effect control and ±100 the full control effect
#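 Readout is luminescence from an integrated firefly luciferase in P. falciparum. Red cells, 2% hematocrit and 0.05% parasitemia final, were cultured with compound through two parasite generations (96 hours) at 37 C, 5% CO2.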
# Shiga toxin inh – blocks Shiga toxin action in Vero cells; Vero cells, Shiga toxin protein synthesis inhibition reporter; inhibition, % at 38.7 µM; 290,000 compounds, 9.2% hits; AID 2315; in the data active means inhibition mostly above about 28%, no sharp cut-off; inactive means mostly below about 43%; further: 0% is about no effect
# An asterisk follows results filed as active; ? = inconclusive; . = not tested or not shown; ! = not confirmed by another sample; [ ] = dose if it differs, or a comment. Unless noted, the call rests on the fitted dose curve; in most records, active means well fitted inhibition curve with a large enough effect; inconclusive means small, poorly fitted or top-dose-only effect, or another doubt; inactive means no such curve, though single readings can be large or run the other way.
SMILES,Pf growth 48h,MARV entry inh,LASV entry inh,Cycloheximide cs,Pf growth 96h,Shiga toxin inh
O=C(NC1CCCCC1)C(c1ccc2ncccc2c1)N(Cc1ccc2c(c1)OCO2)C(=O)c1cccs1 (centres undefined),?,-27.0%,-12.9%,-0.4,5.86µM*,-1.1
Cn1c(N)c(C(=O)CSc2ccccn2)c(=O)n(C)c1=O,67.4%,1.5%,2.5%,15.1,9.9%,47.4*
Cc1ccc2c(c1)C1CN(C)CCC1N2C(=O)c1cn(-c2ccccc2)nc1-c1ccccc1 (centres undefined),13.1µM*,.,.,4.2,?,-9.1
O=C(Cn1ncc(Cl)c(Cl)c1=O)NC(=O)NC1CCCCC1,.,11.2µM*,?,.,.,.
C=CCOc1ccc(C=Nc2ccc(OC)cc2)c(O)c1,6.7%,?,1.2%[46.1 µM],23.4,48.4%,4.4
CCC(Oc1ccccc1)C(=O)N1CCC(C(N)=O)CC1 (centres undefined),43.6%,0.8%,?,18.4*,.,42.3*
COc1cc(Cl)c(C)cc1NC(=O)c1cc2c(s1)-c1c(C)cccc1OC2,.,-8.7%[46.1 µM],.,.,.,.
O=C(Nc1ccc(-c2nc3ccccc3[nH]2)cc1)c1ccco1,-49.6%,-22.4%,?,42.7*,-0.2%,108.9*
Cc1c(-c2ccccc2)c(=O)oc2ccc(OC(=O)N3CCOCC3)cc12,.,.,20.5%[46.1 µM],.,.,.
CCN(C(=O)CN1C(=O)c2ccc([N+](=O)[O-])cc2C1=O)C1CCCCC1,-3.8%,.,.,-1.2,?,-10.9
O=C(COC(=O)c1cccnc1Nc1ccccc1F)NC1CC1,11.8%,13.6%,12.3%,13.6*,41.0%,28.4
CCSc1nnc(-c2ccccc2N=Cc2c(C)[nH]n(-c3ccccc3)c2=O)c(=O)[nH]1,-2.6%,?,-0.6%,12.8*,?,17.4
CCc1nc2sc3c(c2c(=O)n1N)CC(C)(C)OC3,5.3%,22.3%,9.4%,0.8,11.0%,13.7
C=CCn1c(NCc2ccco2)nc2ccccc21,2.3%,.,.,-3.3,27.1%,-4.8
CCOC(C(=O)OCC(O)CN(CC)CC)(c1ccccc1)c1ccccc1 (centres undefined),10.4µM*,-24.8%,-11.9%,-2.7,-31.1%,4.2
O=C(O)/C=C/c1ccc(S(=O)(=O)N2CCN(CCN3C(=O)C4C5C=CC(C5)C4C3=O)CC2)cc1 (centres undefined),?,.,.,-4.2,1.85µM*,-3.7
NS(=O)(=O)c1ccc(NC(=O)/C=C/c2ccccc2[N+](=O)[O-])cc1,-25.9%,-2.5%[46.1 µM],-0.7%,-2.6,-18.5%,22.3
CC1C/C(=C/c2cccn2C)C(=O)/C(=C/c2cccn2C)C1 (centres undefined),.,?,?,29.1*,?,48.5*
Cc1ccc(C2(C)NC(=O)N(CC(=O)Nc3cccnc3Cl)C2=O)cc1 (centres undefined),2.2%,?,-15.3%[46.1 µM],-6.5,-36.7%,-1.5
CCCCOc1ccc(C(=S)N2CCC(C(N)=O)CC2)cc1,258.3%,?,8.4%[46.1 µM],38.4*,302.3%,104.8*
Brc1ccc(-c2nn3c(-c4ccccn4)nnc3s2)o1,-26.2%,-19.1%,?,14.2*,?,24.6
Cc1csc(NC(=O)c2c(O)c3c(n(CC(C)C)c2=O)CCCC3)n1,30.7%,?,?,1.1,31.4%,-3.1
COc1ccc(-n2c(SCC(=O)NCC3CCCO3)nc3c(c2=O)SC(C)C3)cc1 (centres undefined),11.7µM*,-3.1%,23.3%,3.8,?,7.8
COC(=O)c1ccc(NC(=O)c2cc3cc4ccc(OC)c(Cl)c4nc3s2)cc1,.,.,12.9%[46.1 µM],.,.,.
CCc1nc(Nc2ccccc2F)c2oc3ccccc3c2n1,-2.3%,?,?,8.3,?,24.0
SMILES,Pf growth 48h,MARV entry inh,LASV entry inh,Cycloheximide cs,Pf growth 96h,Shiga toxin inh
CCOc1ccc(N(C(=O)c2ccc(Cl)cc2)S(=O)(=O)c2ccc3c(c2)n(C)c(=O)n3C)cc1,.,5.8%[46.1 µM],-12.1%[46.1 µM],.,.,.
COc1ccc(/C=C(\C#N)C(=O)C(C)(C)n2cncn2)cc1,28.8%,7.4%[46.1 µM],27.9%[46.1 µM],-0.6,3.7µM*,-10.7
O=C(Nc1ccc(Cl)cc1)N1N=CCC1c1ccccc1 (centres undefined),11.2%,22.0%[14.2 µM],9.1%,19.6*,?,22.7
O=C1c2ccccc2C(=O)N1CCCCON1C(=O)c2ccccc2C1=O,10.3%,1.7%,-0.2%,-2.7,7.0%,-2.1
COc1cc(OC)cc(C(=O)OCCNC(=O)Cn2cnc3c2c(=O)n(C)c(=O)n3C)c1,4.9%,.,.,1.0,3.2%,6.9
COc1ccc(N2C(=O)CC(Nc3ccc(C)cc3)C2=O)cc1 (centres undefined),.,-2.5%,-0.9%,-8.2,-27.3%,1.9
CC1C/C(=C/c2ccncc2)C(=O)/C(=C/c2ccncc2)C1 (centres undefined),?,.,.,-11.5,-21.7%,-18.4
CCC1CCCCN1C(=O)CSc1nnc(-c2ccc(Cl)s2)o1 (centres undefined),5.0%,?,1.1%,37.7*,38.0%,82.4*
NCCS,4.3%,11.2µM*!,-5.7%,-2.2,8.6%,-14.4
Cc1ccc(NC(=O)CCN2C(=O)C3CC=CCC3C2=O)cc1Cl (centres undefined),-14.0%,.,.,.,7.2%,.
COc1ccc(Cl)cc1NC(=O)C/C(C)=N/NC(=O)c1ccccc1Cl,-8.6%,.,.,12.4,13.1µM*,.
CCSc1nnc(-c2cc(Br)ccc2N=Cc2c(C)[nH]n(-c3ccccc3)c2=O)c(=O)[nH]1,-12.1%,-1.8%[46.1 µM],-3.9%,-3.8,?,-3.3
COc1ccc(/C=N/NC(=O)CNC(=O)c2cccs2)cc1,45.5%,9.1%,5.1%,16.9,12.3%,45.2
Cc1cc(OC(=O)c2cccs2)c2c3c(c(=O)oc2c1)CCCC3,5.86µM*,?,-17.0%,-2.6,54.2%,-14.1
CCC(C)[C@H](NC(=O)c1cn(CC)c2cc3c(cc2c1=O)OCO3)C(=O)NCCCn1ccnc1 (some centres undefined),?,.,.,-2.2,-22.5%,-7.6
CC(C)N1C(=O)/C(=C/c2nc3ccccc3c(=O)n2-c2ccccc2)c2ccccc21,?,?,10µM*,-2.1,?,-11.4
Cc1ccc(NC(=O)c2cc([N+](=O)[O-])ccc2N2CCCC2)cc1,?,?,13.3%[46.1 µM],-1.2,19.5%,3.5
O=C(COC(=O)c1cncc(Br)c1)NC1CCCCCC1,3.29µM*,?,5.9%[46.1 µM],-0.6,18.5%,-12.4
CC(C)c1ccc(NC(=O)C2CC(=O)N(C3CCCC3)C2)cc1 (centres undefined),13.8%,23.6%[46.1 µM],-7.6%[46.1 µM],-4.3,?,-1.8
CCOc1ccccc1NC(=O)Cn1c(=O)sc2ccccc21,-26.6%,24.5%[46.1 µM],?,-3.5,4.7%,-7.9
Cc1ccc(Sc2ncccc2C(=O)O)cc1C,-1.7%,-2.2%,6.0%,-1.5,58.5%,-8.5
CCn1c(SCC(=O)Nc2cc(F)ccc2C)nnc1-c1ccccc1O,?,-2.2%[46.1 µM],2.1%,-6.2,.,-5.7
COc1ccc(NC(=S)N2CCN(C(=O)c3ccco3)CC2)cc1,40.9%,-1.4%[46.1 µM],20.8%[46.1 µM],-0.5,0.465µM*,9.8
Cn1nnnc1SCCCNCc1ccc(-c2ccc(Br)cc2)o1,.,3.6%[46.1 µM],1.6%[46.1 µM],.,.,.
